Assay outcomes as filed in PubChem.
LmPK inhibitor = LmPK (Leishmania mexicana) enzyme inhibition | Q27686 | purified LmPK, Kinase-Glo ATP luminescence, 1 h | Potency, µM (doses to about 57.5 µM), inactives show at the top dose activity change, negative = inhibition, actives largely listed as inhibitors | 0.37% of 290,000 active | AID 1721; note: potency is the fitted concentration of half-maximal effect; % is set by controls: 0 for no effect and ±100 for the full control effect
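Screened at intermediate enzyme activity to detect both inhibitors and activators: LmPK at 0.1 nM, with a 0.5 nM enzyme column as activation reference. PEP 0.5 mM, ADP 0.1 mM; ATP detected by luminescence after 1 h.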
Shiga inhibitor = inhibitors of Shiga toxin in Vero cells | Vero cells, Shiga toxin protein synthesis inhibition reporter | inhibition, % at 38.7 µM | 9.2% of 290,000 active | AID 2315; in the data active = inhibition mostly above about 28%, no sharp cut-off; inactive = mostly below about 43%; note: 0% is about no effect
Tb PYK inh = inhibitors of Trypanosoma brucei pyruvate kinase; TbPYK enzyme, Kinase-Glo Plus ATP luminescence, 45 min; 0.12% of 410,000 active; Potency, µM (highest dose often 76.8 µM), without a hit: at the top dose activity, negative = inhibition, most hits filed as inhibitors; Q57TT1; AID 624173; note: potency is the fitted concentration of half-maximal effect; % is set by controls: 0 for no effect and ±100 for the full control effect; nearly all actives have a fitted effect of over 50% in size
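Assay buffer: 50 mM TEA pH 7.2, 100 mM KCl, 10 mM MgCl2, 0.05% BSA, 0.01% Tween-20. Pyruvate kinase from T. brucei plus substrate met compound, then ADP (130 uM final). Luminescence was read post 45 min RT.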
FBPA Giardia inh = blocks Giardia fructose-bisphosphate aldolase activity | A8B2U2 | purified Giardia FBPA | Potency, µM (titrated, usually from 59.6 µM), without a hit: at the highest dose activity, negative = inhibition, hits mostly inhibitors | 0.71% of 290,000 active | AID 2451; note: potency is the fitted concentration of half-maximal effect; % is set by controls: 0 for no effect and ±100 for the full control effect; nearly all actives have a fitted effect of over 55% in size
Target sequence (A8B2U2 whole entry, looked up): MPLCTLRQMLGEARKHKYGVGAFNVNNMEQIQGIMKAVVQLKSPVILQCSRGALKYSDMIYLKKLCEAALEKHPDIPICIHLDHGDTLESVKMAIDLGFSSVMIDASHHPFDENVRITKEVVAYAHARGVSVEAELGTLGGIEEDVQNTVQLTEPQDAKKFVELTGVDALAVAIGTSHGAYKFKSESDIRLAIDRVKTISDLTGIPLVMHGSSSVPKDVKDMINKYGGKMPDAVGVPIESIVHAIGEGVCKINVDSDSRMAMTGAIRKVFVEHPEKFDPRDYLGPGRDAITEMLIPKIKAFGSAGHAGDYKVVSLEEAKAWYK
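Giardia FBPA (40 nM reagent) was preincubated 10 min at RT with compound (up to 57.5 uM final), then substrate plus GAPDH/TPI/NAD/arsenate coupling system with diaphorase/resazurin was added; resorufin fluorescence (525/598 nm) was read after 20 min.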
CHX counter = counter-screen hit for Shiga toxin inhibitors, cycloheximide | max response, % | cell reporter, cycloheximide protein synthesis inhibition counterscreen | AID 2314 | 12% of 300,000 active; in the data active = max response mostly above about 13%, no sharp cut-off; inactive = mostly below about 14%; note: read at 38.3 µM for the half of the compounds with a filed dose; 0% is about no effect
RE007 growth inh = less growth of the S. pombe RE007 Vpr strain | S. pombe RE007 Vpr strain, BacTiter-Glo ATP luminescence, 24 h | Potency, µM (titrated, usually from 92.2 µM), inactives show at the top dose activity change, negative = less growth, most hits filed as inhibitors | 0.21% of 360,000 active; active = well fitted falling curve with a large enough effect; inconclusive = small, poorly fitted or top-dose-only effect; inactive = no such curve, though single readings can be large or run the other way; note: potency is the fitted concentration of half-maximal effect; % is set by controls: 0 for no effect and ±100 for the full control effect; nearly all actives have a fitted effect of over 50% in size
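Fission yeast RE007 carrying one integrated HIV-1 vpr copy, seeded at OD 0.01 in PMG+AL medium with 23 nL pinned compound. Grown 24 h at 30 degrees; viability read by BacTiter-Glo luminescence after 5 min.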
* = called active by the depositor; ? = inconclusive; . = no result given; + = active, no number. This excerpt belongs to a sample that is enriched for hits. Unless noted, calls come from the whole dose curve; as a rule, active = well fitted curve in the direction sought with a large enough effect; inconclusive = small, poorly fitted or top-dose-only effect, or another doubt; inactive = no such curve, though single readings can be large; an effect the other way counts as inactive or inconclusive.

SMILES	LmPK inhibitor	Shiga inhibitor	Tb PYK inh	FBPA Giardia inh	CHX counter	RE007 growth inh
Cc1ccc(NC(=O)c2cc(N3C(=O)C=CC3=O)ccc2N2CCOCC2)cc1Cl	18%	-9	0%	-12%	-6	7.9µM*
COc1cc2c(cc1NC(=O)COC(=O)c1ccc(C(C)(C)C)cc1)oc1ccccc12	1%	12	5%	7%	0	1%
COc1ccc(C(=O)Nc2ccc(N3CCN(C)CC3)cc2)cc1	3%	.	2%	-5%	48*	6%
CCOC(=O)c1[nH]c(C)c(/C(O)=C2\C(=O)C(=O)N(CCCN3CCOCC3)C2c2cccs2)c1C (configuration not stated)	2%	57	-3%	-6%	19*	24%
CCOC(=O)CNC(=O)CNC(=O)c1ccc(OC(C)C)cc1	0%	37	-1%	5%	24*	23%
CCCOc1ccc(-c2csc(N)n2)cc1[N+](=O)[O-]	0%	+	-9%	4%	45*	?
COC(=O)c1ccc(/C=N/Nc2nc(-c3ccc(Cl)cc3Cl)cs2)cc1	1%	17	.	3%	-2	.
CSc1ccc(CNC(=O)c2sc3ncnc(N(C)C4CCCCC4)c3c2C)cc1	.	.	-6%	.	.	.
Cc1cnc(C(=O)Nc2ccc(C(C)C)cc2)cn1	0%	134*	-5%	-7%	46*	1%
C=CCC(O)(/C=C/c1ccccc1)c1ccccc1 (configuration not stated)	.	.	.	-3%	.	.
N#Cc1ccsc1NC(=O)COC(=O)c1cc(Br)ccc1O	4%	84*	6%	1%	45*	-5%
Cc1ccc(-c2cc(-c3coc4ccccc4c3=O)c3c(n2)-c2ccccc2OC3)cc1	.	.	2%	.	.	.
Cc1onc(-c2ccccc2Cl)c1C(=O)Nc1nnc(-c2ccc(Cl)cc2Cl)s1	2%	-4	0%	18%	-2	12%
Cc1ccc(C)c(-n2c(Cc3cccs3)n[nH]c2=S)c1	10µM*	-16	?	3%	-1	-7%
Cc1nonc1C(=O)N/N=C/c1ccc([N+](=O)[O-])o1	-10%	88*	-1%	?	46*	-24%
Cc1cc(NC(=O)CSc2nc3cc4c(cc3c(=O)n2CCc2ccccc2)OCO4)no1	2%	1	-7%	2%	9.4*	4%
COCCNC(=O)COCc1cc(-c2ccc3c(c2)OCO3)on1	2%	35	-1%	4%	13	-8%
COc1ccc(-c2cn(CCCOCc3ccccc3)nn2)cc1	9%	25*	2%	-10%	16*	-4%
O=C1/C(=C/c2ccco2)CCC1C1CCCC1 (configuration not stated)	-8%	127*	-3%	1%	53*	3%
Sc1ccccc1N=Cc1cccs1	.	.	-21%	.	.	-16%
CCCC1CCC(c2nc(-c3cccnc3)no2)CC1 (configuration not stated)	-2%	45	0%	-10%	62*	17%
COc1ccc(-c2ccccc2)cc1NCc1ccccc1C	-4%	46	-4%	-20%	44*	?
Cc1ccccc1CCNCc1c(C(=O)O)c(C)n(Cc2c(F)cccc2Cl)c1C	.	.	-7%	.	.	.
CSCCC(=O)N1CCCC(CNC(=O)c2ccc(-c3ccccc3)cc2)C1 (configuration not stated)	-6%	18	1%	-3%	12	2%
CCN(CC)c1nn2c(=O)c(C(=O)NCc3ccccc3Br)cnc2s1	.	.	3%	.	.	.
SMILES	LmPK inhibitor	Shiga inhibitor	Tb PYK inh	FBPA Giardia inh	CHX counter	RE007 growth inh
CCCn1c(C)cc(C(=O)COc2ccc(C)nc2[N+](=O)[O-])c1C	3%	85*	-12%	-2%	15*	-7%
CCOc1cc(-c2ccc(OC(=O)c3ccc(OC)cc3)c(OC)c2)cc(=O)c2c(C)oc(C)c12	.	.	2%	.	.	.
CC(O)CNCCCCOc1ccc(OCc2ccccc2)cc1 (configuration not stated)	-4%	75*	1%	2%	24*	-1%
Cc1ccc(-c2nc3ccccc3s2)cc1NC(=S)NC(=O)c1ccccc1	-3%	187*	-7%	.	34*	0%
CCCCc1nc2cc(C(=O)N3CCC(OC)CC3)ccc2o1	1%	44*	3%	.	27*	0%
CC(C)CCNC(=O)c1cc(Sc2ccc(F)cc2F)nc2ccccc12	.	.	1%	.	.	.
Clc1cc2nc3ccccn3c2cc1Cl	-4%	68*	-7%	6%	20*	-28%
COc1nnc(-c2ccc(N3CCOCC3)c(NC(=O)C3CCCCC3)c2)c2ccccc12	1%	8	-4%	-3%	1	22%
Cc1ccc(C(=O)NCc2ccc3c(c2)OCO3)cc1Cl	-4%	40	1%	10%	18*	2%
Cc1cc(NC(=O)c2ccccc2F)n(-c2nc3ccccc3[nH]2)n1	1%	68	1%	10%	16	18%
CCOc1ccccc1NC(=O)c1nc(S(=O)(=O)Cc2cccc(C)c2)ncc1Cl	-6%	-13	-8%	.	0	4%
CC(C)(C)C(=O)Nc1ccc(-c2nc3ccccc3s2)cc1	.	.	-21%	.	.	.
CSc1nc(-c2ccccc2)cn1-c1ccc(NC(C)=O)cc1	-16%	79*	-17%	13%	35*	6%
CC(=O)Nc1ccc(OCc2nnc(-c3ccccc3)o2)cc1	2%	8	-7%	3%	-3	3%
COc1ccc(C(=O)N2CCC3(CCCN(C)C3)CC2)cc1	.	.	0%	7%	.	.
COc1ccc(C/C(N)=N/OC(=O)c2cccs2)cc1	-1%	38	3%	0%	19	-12%
Cc1nnc(-c2ccccc2)[nH]c1=O	-5%	-7	0%	4%	6	-7%
O=C1C=C(Nc2ccccc2)CC(c2ccccc2)C1 (configuration not stated)	1%	22	0%	4%	3	12%
CCN(CC)CCn1c2ccccc2c2nc3ccc([N+](=O)[O-])cc3cc21	3%	92*	-25%	-10%	27*	-25%
Cc1ccc2nc(COC(=O)CNC(=O)c3ccccc3)cn2c1	.	.	3%	.	.	-14%
COc1cccc(NC(=O)C(=O)N/N=C/c2ccc3c(c2)OCO3)c1	0%	56	1%	-5%	26*	?
CCCC(=O)Nc1ccc(-c2csc(N/N=C\c3ccncc3)n2)cc1	2%	30	?	0%	31*	3%
COc1cc(C(=O)N/N=C/c2sccc2C)cc(OC)c1OC	-1%	26	0%	1%	-2	-3%
CCN(C(C)=O)c1nnc(CSc2nc3ccccc3s2)s1	-10%	157*	?	11%	25*	?
COc1cc(NC(=O)CN2C(=O)CN(C)C(=O)c3ccccc32)cc(OC)c1OC	.	.	4%	.	.	.
